Common to all, as to test: NCI-60 one-dose screen, 48 h (100 = growth as untreated, 0 = no growth, -100 = all killed)
Holding throughout (settings): 10 µM

For assay [1], the system named is HCT-15 colon.
For assay [2], the system named is HT29 colon.
In assay [3] the test system is SNB-75 CNS.
For assay [4], the system named is SNB-19 CNS.
Assay [5] concerns U251 CNS.
For assay [6], the system named is PC-3 prostate.
The subject of assay [7] is SK-MEL-5 melanoma.
For assay [8], the system named is UACC-62 melanoma.
The test system of assay [9] is LOX IMVI melanoma.
Assay [10] concerns SK-MEL-28 melanoma.
Assay [11] concerns SK-MEL-2 melanoma.
The test system of assay [12] is SN12C renal.
The test system of assay [13] is UO-31 renal.
Assay [14] relates to TK-10 renal.
For assay [15], the system named is ACHN renal.
Assay [16] has as its system CAKI-1 renal.
Assay [17] concerns A498 renal.
The test system of assay [18] is CCRF-CEM leukemia.
Assay [19] relates to MOLT-4 leukemia.

The panel holds about 83,000 compounds, 20% with a hit somewhere; the sample as a whole holds those more often.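 Compound tested at a single concentration for 48 hours in 96-well plates; a percent growth value below 10 was scored as active.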 A number with no mark means an inactive call. Active and inactive are the calls of the source.

Regarding `Cc1cc(C)c(C(=O)OC(C)CNC2CCCCC2)c(C)c1` (configuration not stated), the growth is 97.5% in [1]; 90.5% in assay [2]; 92.1% in assay [3]; 97.5% in assay [4]; 97.8% in assay [5]; 93.9% in [6]. The growth in [7] was 101%; in assay [8] it was 103%; in [9], 88.3%; in [10], 105%; in [11], 95%; in [12] it was 100%. The growth is 68.6% in [13]; 92% in assay [14]; 97.8% in [15]; 97% in assay [16]; 92.1% in assay [17]; 89.7% in assay [18]. For the same molecule, in assay [19], the growth was 84.7%.
Take `CCOc1ccc2c(c1)CC[C@@H]1[C@@H]2CC[C@]2(C)[C@@H](O)[C@@H](O)C[C@@H]12`: the growth in assay [1] is 95%; in assay [2], 109%; in assay [3], 107%; in assay [4], 99%; in [5] it was 95%; in [6], 91.2%. Also, the growth in assay [7] was 96.8%; in [8], 94.4%; in assay [9] it was 102%; in assay [10] it was 100%; in assay [11] it was 115%; in assay [12] it was 93.7%. The growth in [13] is 89.3%; in [14] it was 105%; in assay [15], 126%; in assay [16] it was 89.8%; in [17], 107%; in assay [18] it was 87.9%. Also, in assay [19], the growth is 95.2%.
Turning to `Cc1ccc2nc(-c3ccc(OCC(=O)N=Nc4c(O)[nH]c5ccccc45)cc3)[nH]c2c1`, the growth in assay [1] was 86.3%; in assay [2], 41.2%; in assay [3], 109%; in assay [4] it was 50%; in [5], 6.05% (active); in [6] it was 7.33% (active). In addition, the growth in [7] is 94.3%; in [8] it was 96.5%; in [9], 39%; in assay [10], 102%; in assay [11] it was 104%; in [12] it was 57.3%. Further, the growth in assay [13] is 96.1%; in assay [14] it was 103%; in assay [15], 95.6%; in assay [16], 93.4%; in [17], 93.2%; in [18], 9.27% (active). The growth in [19] was 39.6%.
Turning to `CCOCC[P+](c1ccccc1)(c1ccccc1)c1ccccc1`, the growth is 98.8% in [1]; 34.2% in assay [2]; 46.7% in [3]; 48% in assay [4]; 38.3% in [5]; 33.4% in assay [6]. Further, the growth in assay [7] was 21.6%; in assay [8], 33%; in [9] it was 52.5%; in assay [10], 67.9%; in assay [11], 51.2%; in assay [12] it was 59%. Also, the growth in [13] is 75.9%; in assay [14], 57.3%; in assay [15], 94.2%; in assay [16], 85.5%; in assay [17], 72%; in [18], 34.7%. Besides, the growth in [19] was 47.6%.
As to `COc1ccc(-c2oncc2-c2cc(OC)c3c(c2)OCO3)cc1`, the growth in assay [1] is 15.9%; in assay [2] it was 6.55% (active); in [3] it was -9.45% (active); in [4] it was 46.2%; in assay [5], 28%; in assay [6], 40.4%. For the same molecule, the growth in assay [7] was 17.9%; in [8], 50.7%; in assay [9], 34.2%; in assay [10], 37%; in assay [11] it was -1.77% (active); in [12], 35.9%. Further, the growth is 39.8% in [13]; 48.2% in [14]; 41.1% in assay [15]; 22.9% in [16]; 7.82% (active) in assay [17]; 16% in assay [18]. Also, the growth in [19] was 22.4%.
In the case of `COc1ccc(OC)c([N+](=O)[O-])c1C=O`, the growth in assay [1] is 104%; in [2] it was 55.6%; in [3], 85.8%; in assay [4] it was 101%; in assay [5], 105%; in assay [6] it was 92.9%. The growth in assay [7] is 96.1%; in assay [8] it was 100%; in [9], 83.4%; in assay [10] it was 103%; in assay [11], 136%; in [12], 101%. Moreover, the growth is -43.3% (active) in [13]; 154% in assay [14]; 92.5% in assay [15]; 72.2% in assay [16]; 59.2% in assay [17]; 41.4% in assay [18]. Besides, the growth in [19] was 66.8%.
Regarding `Cc1cc(C)c(/C=C2\C(=O)Nc3ccc(NC(=O)CCCCCCC(=O)NO)cc32)[nH]1`, the growth in assay [1] is 86%; in [2] it was 11.4%; in assay [3], -1.02% (active); in assay [4] it was 31.2%; in assay [5], 4% (active); in [6], 5.9% (active). Further, the growth in assay [7] was 6.38% (active); in assay [8] it was -12.3% (active); in assay [9] it was 7.92% (active); in assay [10] it was 24%; in assay [11], -5.24% (active); in [12], 44%. For the same molecule, the growth in [13] was 66%; in assay [14], 10.6%; in [15], 58.5%; in [16], 68.7%; in [17] it was -9.05% (active); in assay [18], 23.9%. For the same molecule, the growth in assay [19] is 13.2%.
With `CCCc1c(CC)c(=N)c2ccccc2n1C`, the growth in [1] was 10.7%; in [2], 4.71% (active); in assay [3], 73.4%; in assay [4], 95.1%; in assay [5], 43.2%; in assay [6], 67.4%. Besides, the growth in assay [7] is 19.2%; in assay [8] it was -3.76% (active); in assay [9], 1.08% (active); in assay [10], -80.8% (active); in assay [11] it was 37.3%; in [12], 72.5%. In addition, the growth in assay [13] is 38.3%; in [14], 74.4%; in [15], 65.8%; in assay [16], 39.8%; in [17], 42.4%; in assay [18], 9.26% (active). The growth in assay [19] is 0.122% (active).

The values above are taken from PubChem BioAssay (NCI).
